Results as given in PubChem BioAssay (NCATS).
Results filed as inconclusive are left out. Active and inactive are the calls of the source. Calls follow the shape of the full dose curve. Bridge positions count the residues as written; N and C are the ends. Square brackets hold non-standard residues; d marks the D form. Peptide text beside a SMILES is read from it. Orn = NCCC[CH](N)C(=O)O; Mpa = O=C(O)CCS

How the values were obtained:
[1] = Primary qHTS for inhibitors of SARS-S pseudo-typed particle cell entry (AID 1479145); conditions: outcome: dose series up to 57.1 µM unless noted; also: nearly all actives have a fitted effect of over 45% in size; as to activity change, negative = inhibition: % is scaled to controls: 0 for no effect and ±100 for the full control effect
[2] = Primary qHTS for Huh7 cytotoxicity: counterscreen for inhibitors of MERS-S pseudotyped particle cell entry (AID 1479147); conditions: outcome: dose series up to 57.1 µM unless noted; also: potency is read from the fitted curve at half-maximal effect
[3] = Primary qHTS for inhibitors of MERS-S pseudo-typed particle cell entry (AID 1479149); conditions: outcome: dose series up to 57.1 µM unless noted; also: nearly all actives have a fitted effect of over 60% in size; as to activity change, negative = inhibition: % is scaled to controls: 0 for no effect and ±100 for the full control effect
[4] = Primary qHTS for Vero E6 cytotoxicity: counterscreen for inhibitors of SARS-S pseudo-typed particle cell entry (AID 1479150); conditions: outcome: dose series up to 57.1 µM unless noted; also: potency is read from the fitted curve at half-maximal effect
[5] = Cytotoxicity counterscreen for inhibitors of SARS-CoV-2 cell entry (AID 1645845); conditions: outcome: dose series up to 57.1 µM unless noted; also: nearly all actives have a fitted effect of over 50% in size; also: potency is read from the fitted curve at half-maximal effect
Method in brief: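 After a 15 min room-temperature ATPLite 1step step, luminescence reflected ATP remaining in HEK293-ACE2 cells exposed to compound for 1 h plus 48 h at 37 C, with percent activity set by cell and no-cell controls.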

[6] = Primary qHTS to identify inhibitors of SARS-CoV-2 cell entry (AID 1645846); conditions: SARS-CoV-2 pseudovirus cell entry assay, luminescence; activity change, negative = inhibition: at 57.1 µM (top of the series) unless noted; also: nearly all actives have a fitted effect of over 45% in size
Method in brief: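 HEK293 cells stably expressing human ACE2, pre-treated 1 h with compound, then infected with MLV particles pseudotyped with Wuhan-Hu-1 spike (C-terminal 19-aa truncation). Luciferase luminescence after 48 h at 37 °C, normalised to spike PP and bald PP.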

CC[C@H]1OC(=O)C[C@@H](O)[C@H](C)[C@@H](OC2OC(C)C(O)C(N(C)C)C2O)[C@@H](CCN2CCCCC2)C[C@@H](C)C(=O)/C=C/C(C)=C/[C@@H]1CN1CCCCC1 (stereo partly specified)
inactive: Potency [1] | Potency [2] | Potency [3] | Potency [4] | Potency [5]

CCCCCCCCN=C(N)NC(N)=NCc1ccc(Cl)c(Cl)c1
inactive: Potency [1] | Potency [2] | Potency [3] | Potency [4] | Potency [5]

CC1(C)S[C@@H]2[C@H](NC(=O)C(C(=O)O)c3ccsc3)C(=O)N2[C@H]1C(=O)O (stereo partly specified)
inactive: Potency [1] | Potency [2] | Potency [3] | Potency [4] | Potency [5]

CC(C)CN(C[C@@H](O)[C@H](Cc1ccccc1)NC(=O)O[C@H]1CCOC1)S(=O)(=O)c1ccc(N)cc1
inactive: Potency [1] | Potency [2] | Potency [3] | Potency [4] | Potency [5]

CC(C)[C@H]1CC[C@H](C)C[C@H]1O
inactive: Potency [1] | Potency [2] | Potency [3] | Potency [4] | Potency [5]

FC(F)(F)C(F)(F)C(F)(F)C(F)(F)C(F)(F)C(F)(F)F
inactive: Potency [1] | Potency [2] | Potency [3] | Potency [4] | Potency [5]

CC(C)(C)NC(=O)[C@H]1CC[C@H]2[C@@H]3CC=C4C=C(C(=O)O)CC[C@]4(C)[C@H]3CC[C@]12C
inactive: Potency [1] | Potency [2] | Potency [3] | Potency [4] | Potency [5]

CC[C@@H](C)C[C@@H](C)CCCCCCCCC(=O)NC1C[C@@H](O)[C@@H](NCCN)NC(=O)[C@@H]2[C@@H](O)CCN2C(=O)[C@H]([C@H](O)CCN)NC(=O)[C@H]([C@H](O)[C@@H](O)c2ccc(O)cc2)NC(=O)[C@@H]2C[C@@H](O)CN2C(=O)[C@H]([C@@H](C)O)NC1=O (stereo partly specified)
inactive: Potency [1] | Potency [2] | Potency [3] | Potency [4] | Potency [5]

O=C(O)CCSC[C@H]1O[C@@H]2O[C@H]3[C@H](O)[C@@H](O)[C@@H](O[C@H]4[C@H](O)[C@@H](O)[C@@H](O[C@H]5[C@H](O)[C@@H](O)[C@@H](O[C@H]6[C@H](O)[C@@H](O)[C@@H](O[C@H]7[C@H](O)[C@@H](O)[C@@H](O[C@H]8[C@H](O)[C@@H](O)[C@@H](O[C@H]9[C@H](O)[C@@H](O)[C@@H](O[C@H]1[C@H](O)[C@H]2O)O[C@@H]9CSCCC(=O)O)O[C@@H]8CSCCC(=O)O)O[C@@H]7CSCCC(=O)O)O[C@@H]6CSCCC(=O)O)O[C@@H]5CSCCC(=O)O)O[C@@H]4CSCCC(=O)O)O[C@@H]3CSCCC(=O)O
inactive: Potency [1] | Potency [2] | Potency [3] | Potency [4] | Potency [5]

C=C1CCN([C@H](C)[C@](O)(Cn2cncn2)c2ccc(F)cc2F)CC1
inactive: Potency [1] | Potency [2] | Potency [3] | Potency [4] | Potency [5]

Cn1nnnc1SCC1=C(C(=O)O)N2C(=O)[C@H](NC(=O)C(O)c3ccccc3)C2SC1 (stereo partly specified)
inactive: Potency [1] | Potency [2] | Potency [3] | Potency [4] | Potency [5]

C[N+]1(C)C2CC[C@H]1CC(OC(=O)C(O)c1ccccc1)C2 (stereo partly specified)
inactive: Potency [1] | Potency [2] | Potency [3] | Potency [4] | Potency [5]

CCCc1ccc(C(=O)O)cc1
inactive: Potency [1] | Potency [2] | Potency [3] | Potency [4] | Potency [5]

COC(=O)N[C@H](C(=O)N1CCC[C@H]1c1ncc(-c2ccc3c(c2)O[C@@H](c2ccccc2)n2c-3cc3cc(-c4cnc([C@@H]5CCCN5C(=O)[C@@H](NC(=O)OC)C(C)C)[nH]4)ccc32)[nH]1)C(C)C
inactive: Potency [1] | Potency [2] | Potency [3] | Potency [4] | Potency [5]

[2H]C([2H])([2H])C(CCC[C@@H](C)[C@H]1CC[C@H]2/C(=C/C=C3\C[C@@H](O)C[C@H](O)C3=C)CCC[C@]12C)C([2H])([2H])[2H]
inactive: Potency [1] | Potency [2] | Potency [3] | Potency [4] | Potency [5]

CC(C(=O)O)c1ccc(C2CCCCC2)c2ccccc12 (stereo unspecified)
inactive: Potency [1] | Potency [2] | Potency [3] | Potency [4] | Potency [5]

C[N+](C)(C)CCOP(=O)([O-])OP(=O)(O)OC[C@H]1OC(n2ccc(N)nc2=O)[C@H](O)[C@@H]1O (stereo partly specified)
inactive: outcome [1] inactive [at 0.573 µM] | outcome [2] inactive [at 0.573 µM] | outcome [3] inactive [at 0.573 µM] | outcome [4] inactive [at 0.573 µM] | outcome [5] inactive [at 0.702 µM]

CN(C)CC(=O)O
inactive: Potency [1] | Potency [2] | Potency [3] | Potency [4] | Potency [5]

CCC1(C)OC(=O)N(C)C1=O (stereo unspecified)
inactive: Potency [1] | Potency [2] | Potency [3] | Potency [4] | Potency [5]

O=S(=O)(O)CCCS(=O)(=O)O
inactive: Potency [1] | Potency [2] | Potency [3] | Potency [4] | Potency [5]

CC[C@H]1OC(=O)C[C@@H](OC(C)=O)[C@H](C)[C@@H](O[C@@H]2O[C@H](C)[C@@H](O[C@H]3C[C@@](C)(O)[C@@H](OC(=O)CC(C)C)[C@H](C)O3)[C@H](N(C)C)[C@H]2O)[C@@H](CC=O)C[C@@H](C)C(=O)/C=C/C(C)=C/[C@@H]1CO[C@@H]1O[C@H](C)[C@@H](O)[C@@H](OC)[C@H]1OC
inactive: Potency [1] | Potency [2] | Potency [3] | Potency [4] | Potency [5]

O=C(Cn1c(=O)sc2ccc(Cl)cc21)N1CCN(CCO)CC1
inactive: Potency [1] | Potency [2] | Potency [3] | Potency [4] | Potency [5]

CC(C)OC(=O)Nc1ccc2nc(-c3cscn3)[nH]c2c1
active: Potency [2] 10 µM | Potency [4] 8.91 µM | Potency [5] 7.08 µM
inactive: Potency [1] | Potency [3]

OC[C@H]1O[C@@H](OC[C@H]2O[C@@H](O[C@@H]3[C@@H](O)[C@H](O)O[C@H](CO)[C@H]3O)[C@H](O)[C@@H](O[C@@H]3O[C@H](CO)[C@@H](O)[C@H](O)[C@H]3O)[C@@H]2O)[C@H](O)[C@@H](O)[C@@H]1O
inactive: Potency [1] | Potency [2] | Potency [3] | Potency [4] | Potency [5]

NC(Cc1cc(I)c(Oc2cc(I)c(O)c(I)c2)c(I)c1)C(=O)O (stereo unspecified)
inactive: Potency [1] | Potency [2] | Potency [3] | Potency [4] | Potency [5]

CCCCOC(=O)C(=O)Nc1cccc(-c2nn[nH]n2)c1
inactive: Potency [1] | Potency [2] | Potency [3] | Potency [4] | Potency [5]

CO[C@H]1C[C@@H](O[C@@H]2/C(C)=C/C[C@@H]3C[C@@H](C[C@]4(CC[C@H](C)[C@@H](C5CCCCC5)O4)O3)OC(=O)[C@@H]3C=C(C)/C(=N/O)[C@H]4OC/C(=C\C=C\[C@@H]2C)[C@]43O)O[C@@H](C)[C@H]1O
inactive: Potency [1] | Potency [2] | Potency [3] | Potency [4] | Potency [5]

CCOc1ccc(CC2NC(=O)CCSSCC(C(=O)N3CCCC3C(=O)NC(CCCN)C(=O)NCC(N)=O)NC(=O)C(CC(N)=O)NC(=O)C(C(C)O)NC(=O)C(C(C)CC)NC2=O)cc1 (stereo unspecified) ([Mpa]Y(Et)ITNCP[Orn]G-NH2; disulfide 1-6; configuration not given here)
inactive: Potency [1] | Potency [2] | Potency [3] | Potency [4] | Potency [5]

CN(CCCCCCCCCCN(C)C(=O)Oc1cccc([N+](C)(C)C)c1)C(=O)Oc1cccc([N+](C)(C)C)c1
inactive: Potency [1] | Potency [2] | Potency [3] | Potency [4] | Potency [5]

NCCCC(N)C(=O)O (stereo unspecified)
inactive: Potency [1] | Potency [2] | Potency [3] | Potency [4] | Potency [5]

O=[N+]([O-])c1ccc(/C=C/c2cccc(CO)n2)o1
inactive: Potency [1] | Potency [2] | Potency [3] | Potency [4] | Potency [5]

CCO/N=C(\C(=O)N[C@@H]1C(=O)N2C(C(=O)O)=C(Sc3nc(-c4cc[n+](C)cc4)cs3)CS[C@H]12)c1nsc(NP(=O)(O)O)n1
inactive: Potency [1] | Potency [2] | Potency [3] | Potency [4] | Potency [5]

CN(C)CC(c1ccc(O)cc1)C1(O)CCCCC1 (stereo unspecified)
inactive: Potency [1] | Potency [2] | Potency [3] | Potency [4] | Potency [5]

NS(=O)(=O)c1ccc(-n2nc(C(F)(F)F)cc2-c2ccc(F)cc2)cc1
inactive: Potency [1] | Potency [2] | Potency [3] | Potency [4] | Potency [5]

CCN1CCCC1CNC(=O)c1cc(S(=O)(=O)CC)ccc1OC (stereo unspecified)
inactive: Potency [1] | Potency [2] | Potency [3] | Potency [4] | Potency [5]

COc1ccc(CCNCC(O)COc2cccc(C)c2)cc1OC (stereo unspecified)
inactive: Potency [1] | Potency [2] | Potency [3] | Potency [4] | Potency [5]

CCCC(=O)Nc1ncnc2c1ncn2C1O[C@@H]2COP(=O)(O)O[C@H]2[C@H]1OC(=O)CCC (stereo partly specified)
inactive: Potency [1] | Potency [2] | Potency [3] | Potency [4] | Potency [5]

O=c1[nH]cnc2c([C@@H]3N[C@H](CO)[C@@H](O)[C@H]3O)c[nH]c12
inactive: Potency [1] | Potency [2] | Potency [3] | Potency [4] | Potency [5]

CC(C)C[C@H](NC(=O)[C@@H](Cc1c[nH]c2ccccc12)NC(=O)[C@H](Cc1ccc(O)cc1)NC(=O)[C@H](CO)NC(=O)[C@H](Cc1c[nH]c2ccccc12)NC(=O)[C@H](Cc1cnc[nH]1)NC(=O)[C@@H]1CCC(=O)N1)C(=O)N[C@@H](CCCN=C(N)N)C(=O)N1CCC[C@H]1C(=O)NCC(N)=O
inactive: Potency [1] | Potency [2] | Potency [3] | Potency [4] | Potency [5]

OC[C@H]1O[C@@H](OCCc2ccc(O)cc2)[C@H](O)[C@@H](O)[C@@H]1O
inactive: Potency [1] | Potency [2] | Potency [3] | Potency [4] | Potency [5]

O=P(O)(O)C(O)(Cc1cnc2ccccn12)P(=O)(O)O
inactive: outcome [1] inactive [at 0.573 µM] | outcome [2] inactive [at 0.573 µM] | activity change, negative = inhibition [3] -0.315% [at 0.573 µM] | outcome [4] inactive [at 0.573 µM] | outcome [5] inactive [at 0.702 µM]

C=C1/C(=C/C=C2\CCC[C@]3(C)[C@@H]([C@H](C)/C=C/C=C/C(O)(CC)CC)CC[C@@H]23)C[C@@H](O)C[C@@H]1O
-5.54%: activity change, negative = inhibition [6]
inactive: Potency [1] | Potency [2] | Potency [3] | Potency [4] | Potency [5]
